Data on 36 compounds can be found in PubChem BioAssay (EPA / NIEHS).

Each structure is given as a SMILES string. Inconclusive results are not listed. Active and inactive are the calls of the source. Rule for the calls: active = hit-call score of the fitted dose curve at least 0.9, where 1 is the maximum; inconclusive = response in the unintended direction; inactive = score below 0.9.

The nature of the assay: CLD_ACTIN_6hr: CellzDirect (CLD) Gene Expression Assay for Baseline Control (Actin) at 6 hours (AID 2283676).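 Note: active means increased actin mRNA relative to DMSO vehicle.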 On the procedure: CLD_6hr is a cell-based, multiplexed-readout assay that uses hepatocyte, a human liver primary cell, with measurements taken at 6 hours after chemical dosing in a 96-well plate.CLD_ACTIN_6hr is one of 16 assay component(s) measured or calculated from the CLD_6hr assay. It is designed to make measurements of mRNA induction, a form of inducible reporter, as detected with chemiluminescence signals by Quantitative Nuclease Protection Assay (qNPA) technology.Data from the assay component CLD_ACTIN_6hr was analyzed at the endpoint, CLD_ACTIN_6hr, in the positive analysis fitting direction relative to DMSO as the negative control and baseline of activity. Using a type of inducible reporter, gain-of-signal activity can be used to understand changes in the reporter gene as they relate to the gene ACTA1. Furthermore, this assay endpoint can be referred to as a secondary readout, because this assay has produced multiple assay endpoints where this one serves a background control function. To generalize the intended target to other relatable targets, this assay endpoint is annotated to the background measurement intended target family, where subfamily is baseline control.
Human hepatocyte cultures were treated daily for two consecutive days with fresh dosing solutions containing appropriate concentrations of the 320 ToxCast chemicals (chemical identities were blinded to CellzDirect and other ToxCast collaborators), vehicle control (0.2% DMSO), and positive control inducers as summarized in Table 1. Due to the large number of treatment groups and chemicals examined, the ToxCast chemicals were divided into two groups (spanning two independent cultures of hepatocytes from separate donor preparations (Hu778: ToxCast plates 1 and 2; Hu776: ToxCast plates 3 and 4). Each preparation of human hepatocyte cultures was treated with respective vehicle control, medium only control, set of six positive controls/reference chemicals for the five hepatic receptor pathways, and a subset of eight of the ToxCast chemicals (indoxacarb, pyrithiobac-sodium, norflurazon, cyhalofop-butyl, methomyl, thiram, acetochlor, and propiconazole). These replicate data, coupled with internal replicates designed within the blinded ToxCast chemical library, provided additional data to evaluate interindividual differences between hepatocyte preparations and their potential impact on chemical profiles.Cell morphology and integrity were evaluated using phase-contrast microscopy as an indicator of hepatocyte cell health (Tyson & Green, 1987). Cultures for each treatment group (i.e., media, vehicle [0.2% DMSO], positive control inducers [multiple concentrations], and the ToxCast chemicals [multiple concentrations]) were observed and cell morphology was assessed relative to vehicle control cultures at each harvest time point (0, 6, 24, or 48 h). […] Images were evaluated at the conclusion of the study to assess changes in cell integrity and account for the effects of chemical exposure on uncharacteristic changes in concentration-dependent gene expression profiles. The results from these determinations of apparent cytotoxicity were annotated (yes/no) alongside the corresponding qNPA data for reference.At the conclusion of each treatment period, hepatocyte cultures (96-well) were washed with 1 volume of HBSS, lysed by addition of 25 ul ArrayPlate lysis buffer (HTG, Tucson, AZ), and 70 ul/well of Denaturation Oil, denatured by incubation at 95C for 10 min, and frozen at approximately -70C until analysis by nuclease protection assay (qNPA) (Roberts et al., 2007). For qNPA analysis, cell lysates were thawed at 50C for approximately 30 min, qNPA probes were added, and samples were incubated at 95C for 10 min to begin the detection process by denaturing the target RNA, dissociating the duplexes and secondary structure hybridization. At the conclusion of the hybridization period, S1 nuclease reagent was added to each sample to digest all nonprotected nucleotides at 50C for 60-90 min. […]
With `COC(=O)c1ccccc1C(=O)O`, the compound was classed as inactive.
Consider `COC(=O)c1ccccc1S(=O)(=O)NC(=O)Nc1nc(OC(F)F)cc(OC(F)F)n1`, for which the compound was called inactive.
Take `COCCO`: the result was inactive.
The entry for `CCCOC(=O)NCCCN(C)C` is “inactive”.
Next, `COC(=O)c1ccc(I)cc1S(=O)(=O)NC(=O)Nc1nc(C)nc(OC)n1`: “inactive”; `COc1c(Cl)ccc(Cl)c1C(=O)O`: “inactive”; `N#CSCSc1nc2ccccc2s1`: “inactive”.
For the compound `CCCCCCC(C)OC(=O)COc1nc(F)c(Cl)c(N)c1Cl` (stereo unspecified), the compound was classed as inactive.
Next, `CC(C)(C)[C@@H](O)[C@@H](Cc1ccc(Cl)cc1)n1cncn1`: “inactive”.
For `c1ccc2[nH]c(-c3cscn3)nc2c1`, the call was inactive.
Consider `Cc1nn(C)c(Oc2ccccc2)c1C=NOCc1ccc(C(=O)OC(C)(C)C)cc1`, for which the compound was classed as inactive.
`COC(=O)c1c(Cl)nn(C)c1S(=O)(=O)NC(=O)Nc1nc(OC)cc(OC)n1`: the compound was called inactive.
With `S=C([S-])NCCNC(=S)[S-].[Mn+2]`, the result was inactive.
Next, `CCSC(=O)N(CC(C)C)CC(C)C`: “inactive”.
The entry for `O=C(Nc1ccc([N+](=O)[O-])cc1Cl)c1cc(Cl)ccc1O` is “inactive”; for `CCCCOC(=O)[C@@H](C)Oc1ccc(Oc2ccc(C(F)(F)F)cn2)cc1` it is “inactive”.
Consider `COC(=O)c1cccc(C)c1S(=O)(=O)NC(=O)Nc1nc(OCC(F)(F)F)nc(N(C)C)n1`, for which the outcome was inactive.
As for `COc1nc(C)nc(NC(=O)NS(=O)(=O)c2ccccc2OCCCl)n1`, the compound was classed as inactive.
Regarding `CCOC(=O)C(C)Oc1ccc(Oc2nc3ccc(Cl)cc3o2)cc1` (stereo unspecified), the result was inactive.
On to `CCOC(=O)[C@H](C)Oc1ccc(Oc2nc3ccc(Cl)cc3o2)cc1`, for which the outcome was inactive.
Next, `CCC(C)OC(=O)N1CCCCC1CCO` (stereo unspecified): “inactive”.
Next, `CCCN(CCC)c1c([N+](=O)[O-])cc(C(F)(F)F)c(N)c1[N+](=O)[O-]`: “inactive”; `CCN(CC)C(=O)c1cccc(C)c1`: “inactive”.
With `CCCOC(=O)c1ccc(C(=O)OCCC)nc1`, the result was inactive.
In the case of `C#CCOC(=O)[C@@H](C)Oc1ccc(Oc2ncc(Cl)cc2F)cc1`, the compound was called inactive.
As for `CCOC(=O)C(C)Oc1ccc(Oc2cnc3cc(Cl)ccc3n2)cc1` (stereo unspecified), the compound was classed as inactive.
For the compound `CC1(C)C(C=C(Cl)Cl)C1C(=O)OCc1cccc(Oc2ccccc2)c1` (stereo unspecified), the compound was classed as inactive.
Turning to `C=CCOC(Cn1ccnc1)c1ccc(Cl)cc1Cl` (stereo unspecified), the compound was classed as inactive.
The entry for `CCOC(=O)NCCOc1ccc(Oc2ccccc2)cc1` is “inactive”; for `Oc1ccc(C(c2ccc(O)cc2)C(Cl)(Cl)Cl)cc1` it is “inactive”; for `COC(=O)c1ccc(CNS(C)(=O)=O)cc1S(=O)(=O)NC(=O)Nc1nc(OC)cc(OC)n1` it is “inactive”.
The entry for `CCCCC(CC)CN1C(=O)C2C3C=CC(C3)C2C1=O` (stereo unspecified) is “inactive”; for `O=C(O)C1(C(=O)Nc2ccc(Cl)cc2Cl)CC1` it is “inactive”; for `CC(C)(c1ccc(O)cc1)c1ccc(O)cc1` it is “inactive”.
The entry for `CCCN(CCC)C(=O)SCC` is “inactive”; for `CSC(=O)c1cccc2nnsc12` it is “inactive”.
